Compound activity from PubChem.
KB-V1 cytotox – KB-V1 MDR subline cytotoxicity; KB-V1 MDR cells viability, CellTiter-Glo, 72 h; Potency, µM (top dose mostly 46.1 µM), actives largely listed as cytotoxic; actives 3.4% (n = 400,000); AID 1347076; note: % is set by controls: 0 for no effect and ±100 for the full control effect; nearly all actives have a fitted effect of over 60% in size
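Readout: CellTiter-Glo luminescence, 10 min after addition. Cells: KB-V1 MDR subline, 72 h at 37 degrees C with compound. Analysis: corrected, normalized data fitted to concentration-effect curves.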
MCF10A rerep – induces DNA re-replication in MCF 10a normal breast cells; actives 2.9% (n = 350,000); AID 624296; MCF 10A DNA re-replication, Hoechst nuclear intensity, 48 h; Potency, µM (doses to about 46.1 µM), for the others: top-dose activity, positive = re-replication, hits mostly activators; note: % of control where 0% means no effect; nearly all actives have a fitted effect of over 50% in size
KB-3-1 cytotox – KB-3-1 parental cell cytotoxicity | KB-3-1 viability, CellTiter-Glo ATP luminescence, 72 h | Potency, µM (titrated, usually from 46.1 µM), hits mostly cytotoxic | actives 1.4% (n = 400,000); note: % is set by controls: 0 for no effect and ±100 for the full control effect; nearly all actives have a fitted effect of over 60% in size
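Luminescent ATP read-out (CellTiter-Glo) measures survival of drug-naive KB-3-1 cells after 72 h compound exposure at 37 °C. Titration series was screened from lowest to highest concentration, with DMSO vehicle plates as background controls.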
ELG1 repair inh – blocks ELG1-dependent DNA repair in HEK293T cells; actives 2.3% (n = 330,000); HEK293T ELG1-luciferase reporter, luminescence, 16 h; DNA damage induced by 5-fluorouridine; Potency, µM (top dose mostly 46.1 µM), inactives show top-dose activity change, negative = inhibition, hits mostly inhibitors; note: % is set by controls: 0 for no effect and ±100 for the full control effect; nearly all actives have a fitted effect of over 55% in size
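In this reporter screen, reduction of luminescence relative to DMSO vehicle indicated activity. Compounds and 5-fluorouridine were added together to 2,000 cells per well, incubated for 16 hr at 37 °C, then developed with ONE-Glo.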
SW480 rereplic – induces DNA re-replication in SW480 colon adenocarcinoma cells | actives 1.8% (n = 340,000) | SW480 DNA re-replication, Hoechst DNA content imaging, 48 h | Potency, µM (highest dose often 46.1 µM), for the others: at the top dose re-replication activation, most hits filed as activators; note: % of control where 0% means no effect; nearly all actives have a fitted effect of over 55% in size
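Compounds, transferred as 23 nL by pin tool, were incubated with cells for 48 hr; DNA content per nucleus was then quantified by Hoechst staining and fluorescence plate imaging.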
* = called active by the depositor; i = inactive; ? = inconclusive; · = not tested or not shown; ! = not active in a repeat; [ ] = another dose, or the depositor's remark. An excerpt weighted towards active compounds, which were near 8.2% of everything screened. Calls come from the whole dose curve; as a rule, active = well fitted curve in the direction sought with a large enough effect; inconclusive = small, poorly fitted or top-dose-only effect, or another doubt; inactive = no such curve, though single readings can be large; an effect the other way counts as inactive or inconclusive. Potency is the fitted concentration of half-maximal effect.

SMILES | KB-V1 cytotox | MCF10A rerep | KB-3-1 cytotox | ELG1 repair inh | SW480 rereplic
COc1cc(/C=N/NC(=O)c2ccc(CSc3nc4ccccc4[nH]3)cc2)cc(OC)c1OC | ? | ? | i | 7.3µM* | ?
Cc1ccc(C)c(CSc2nc(-c3ccccc3F)nc3c2Cc2c(CO)cnc(C)c2O3)c1 | i | · | i | · | ·
O=S(=O)(c1ccccc1F)N1CCN(c2nc(-c3cccs3)nc3ccccc23)CC1 | i | · | ? | · | ·
O=C(Nc1cc(Sc2ccccn2)cc([N+](=O)[O-])c1)c1cccc(Cl)c1 | ? | 29% | ? | 6.5µM* | -2%
CNc1oc(-c2ccccc2Cl)nc1C#N | 21µM* | 3% | ? | ? | -5%
COc1ccc(NC(=O)C#Cc2ccccc2)cc1 | i | ? | 21µM* | ? | ?
CC1CC(C)CN(c2ccc(-n3cnnn3)cc2[N+](=O)[O-])C1 (stereo not drawn) | ? | -2% | 5.2µM* | -6% | 2%
CCS(=O)(=O)N1CC(=O)N(c2ccc(C)c(C)c2)C(C)(C(=O)NC2CCCCCC2)C1 (stereo not drawn) | i | · | i | · | ·
CN1CCN(C(=O)c2ccccc2NC(=O)c2cccc(Cl)c2)CC1 | · | -8% | · | 15% | -2%
CCOC(=O)c1[nH]c(C)c(C(=O)N2CCc3ccccc32)c1C | 0.33µM* | 0.41µM* | 0.33µM* | -2% | 0.52µM*
c1cc2c(cc1C1CCCCC1)c1c3n2CCN=C3CCC1 | ? | 16µM* | ? | -2% | 21µM*
c1ccc2c(C(c3nnnn3-c3ccc4c(c3)OCCO4)N3CCCCC3)ccnc2c1 (stereo not drawn) | i | · | i | · | ·
CCC(C)CCCCC(=O)NC(CCN)C(=O)NC(C(=O)NC(CCN)C(=O)NC1CCNC(=O)C(C(C)O)NC(=O)C(CCN)NC(=O)C(CCN)NC(=O)C(CC(C)C)NC(=O)C(Cc2ccccc2)NC(=O)C(CCN)NC1=O)C(C)O (stereo not drawn) | · | ? | · | · | 11%
COc1ccc(C(=O)OCC(=O)c2ccc(C3CCCCC3)cc2)cc1 | i | -7% | i | 11% | 0%[9.22 µM]
CC(C)NC(=O)C1(C)CN(S(C)(=O)=O)CC(=O)N1CCOc1ccccc1 (stereo not drawn) | i | · | i | · | ·
COc1cc(/C=N/NC(=S)Nc2cccc(S(=O)(=O)N(C)C)c2)cc(OC)c1O | i | -39% | i | 21µM* | -2%
COC(=O)c1c(NC(=O)c2nc(SCc3ccc(C)cc3)ncc2Cl)sc2c1CCCC2 | i | · | i | · | ·
O=C1Nc2ccccc2C12Nc1ccccc1-c1nc3ccccc3n12 (stereo not drawn) | i | -1% | i | 15µM* | -4%
N#Cc1ccc(OCC(=O)NCC2COc3ccccc3O2)cc1 (stereo not drawn) | i | -6% | i | 6% | -2%
Cc1sc2ncnc(N3CCC(C(=O)Nc4ccc(OC(F)F)c(Cl)c4)CC3)c2c1C | i | ? | i | 10µM* | 0%
Cc1cc(Nc2ccc(O)cc2)n2c(nc3ccccc32)c1C#N | i | -24% | i | -7% | -20%[1.84 µM]
CCc1nc(NCCCn2ccnc2)c2oc3ccccc3c2n1 | ? | 11% | i | -22% | -3%
Cn1c(=O)c2c(nc(SCC(=O)NCc3ccc4c(c3)OCO4)n2Cc2ccc(Cl)cc2)n(C)c1=O | 4.1µM* | 16% | i | ? | 14%
O=C(Cn1c(-c2cccs2)cc2cc(F)ccc21)N1CCN(c2ccccc2)CC1 | i | · | i | · | ·
Cc1cc([N+](=O)[O-])cc(/C=N\NC(=O)C2COc3ccccc3O2)c1O (stereo not drawn) | i | 15% | ? | 21µM* | ?
SMILES | KB-V1 cytotox | MCF10A rerep | KB-3-1 cytotox | ELG1 repair inh | SW480 rereplic
CCc1ccc(OCC(=O)Nc2cccc3c2CCCC3)cc1 | i | 2% | i | 7% | 7.3µM*
CCOc1ccc(-n2c(=O)c3c(C)c(C)sc3n(Cc3cc(=O)n4cc(Cl)ccc4n3)c2=O)cc1 | i | · | i | · | ·
CC(C(=O)N1CCCC1)N(c1ccccc1)S(C)(=O)=O (stereo not drawn) | · | · | · | 16% | ·
Cc1ccc2[nH]c3c(N4CCc5ccccc5C4)ncnc3c2c1 | ? | ? | ? | ? | 3%
CS(=O)(=O)N(CC(=O)N1CCCCCC1)c1ccc(Br)cc1 | 15µM* | 3% | i | 3% | -11%
COc1cc(-c2noc(C)c2/C=C/c2ccc(N)cc2)cc(OC)c1OC | 0.58µM*! | ? | 0.26µM*! | 2% | ?
CCOC(CNC(=O)Cn1nc(C)c2ccccc21)OCC | i | 0.73µM* | ? | 13% | -38%
